# Compounds with a hit are over-represented: about 1.5% of the library has one in this group of screens.
# HDAC3 inhib: HDAC3 deacetylase inhibitors, primary screen, biochemical, fluorescence, cell-free homogeneous; inhibition, % at 8.3 µM; Histone deacetylase 3 (Homo sapiens), O15379; 320,000 compounds, 0.15% hits; recombinant HDAC3, fluorogenic peptide/trypsin coupled; in the data active means inhibition above about 26%, passing the limit was not always enough
# Efflux pump mplx: inhibitors of Candida efflux pumps in yeast, primary screen, S. cerevisiae, Nile Red, multiplex; S. cerevisiae Candida pump triplex; inhibition, % at 10 µM; 330,000 compounds, 0.44% hits; AID 485275, 2010;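 active means plate passing quality check with inhibition over a set limit, or well fluorescence over plate mean plus 4 SD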;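 further: Nile Red retained in pooled yeast measured as flow cytometry median fluorescence; 0% = buffer negative control and 100% = Enniatin B positive control; higher means more Nile Red kept so more efflux inhibition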
# NLRP3 yeast inh: NALP3 inflammasome inhibitors in reconstituted yeast, primary screen, luminescence, uHTS | Yeast reconstituted NLRP3/ASC/caspase-1, beta-gal luminescence, 24 h | inhibition, % at 10 µM | 330,000 compounds, 0.39% hits | AID 2825, 2010;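 active means inhibition of 50% or more; inactive means inhibition below 50%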;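 further: plate controls were induced DMSO wells for no effect and uninduced yeast grown without galactose for full effect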
# PolyA inhibitor: polyadenylation inhibitors in yeast reporter cells, primary screen, luminescence, S. cerevisiae; activity score, % at 12 µM; S. cerevisiae SKY197-pL101 polyadenylation reporter, beta-gal luminescence; efflux-impaired pdr1/pdr3 knockout yeast; score 100 = 6 SD above DMSO; 300,000 compounds, 0.02% hits;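 active means lowest replicate activity score at least 50, where 100 means six control SD above control mean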;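 further: yeast exposed to compound for 9 h at 30 °C; higher score means more reporter readthrough which indicates perturbed polyadenylation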
# JMJD2C inh: inhibitors of GASC-1 histone demethylase, primary screen, biochemical, fluorescence, DELFIA europium. AID 2099, 2009. inhibition, % at 2.35 µM. Lysine-specific demethylase 4C (Homo sapiens), Q9H3R0. 330,000 compounds, 0.069% hits. GST-JMJD2C(1-420) H3K9me3 demethylation;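 active means more than half of a compound's replicate wells show inhibition beyond 50%, single wells judged on their own value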;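 further: signal counts dimethyl H3K9 product captured on neutravidin plate; 0% = median of DMSO wells and 100% = 0.3 times that DMSO median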
# Target sequence (Q9H3R0 1-420 limits assumed): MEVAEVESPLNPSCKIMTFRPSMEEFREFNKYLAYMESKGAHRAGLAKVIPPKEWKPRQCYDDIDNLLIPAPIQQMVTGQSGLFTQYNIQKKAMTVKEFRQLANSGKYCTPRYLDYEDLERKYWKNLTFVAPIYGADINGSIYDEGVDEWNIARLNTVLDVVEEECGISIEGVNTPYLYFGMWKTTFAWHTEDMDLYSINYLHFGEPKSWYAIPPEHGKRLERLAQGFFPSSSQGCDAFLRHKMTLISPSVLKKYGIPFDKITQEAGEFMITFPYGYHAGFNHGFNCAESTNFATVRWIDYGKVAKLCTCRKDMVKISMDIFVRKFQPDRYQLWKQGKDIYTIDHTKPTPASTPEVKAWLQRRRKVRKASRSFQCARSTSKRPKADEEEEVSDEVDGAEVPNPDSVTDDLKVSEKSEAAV
# NALP1 inh: NALP1 inflammasome inhibitors in reconstituted yeast, colorimetric, S. cerevisiae, triplicate retest. S. cerevisiae NALP1/ASC/caspase-1 growth, X-gal OD620, 72 h. AID 2071, 2009. inhibition, % at 10 µM. 280,000 compounds, 0.61% hits; in the data active means inhibition mostly above about 24%, no sharp cut-off; inactive means mostly below about 32%
# Cmpd fluor yeast: flagged as fluorescent in efflux inhibitor counter-screen. S. cerevisiae AD/pABC3, compound fluorescence, flow cytometry. fluorescence ratio to DMSO, % at 10 µM. shares compounds with Efflux pump mplx. AID 588517. 1,700 compounds, 4% hits;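 active means fluorescence ratio to DMSO above its plate's cutoff, the plate mean ratio plus 5 SD, cut at about 210% in these data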;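 further: unstained yeast with no Nile Red so the signal is compound autofluorescence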
# Mdr1 pump inh: inhibitors of Candida albicans Mdr1 efflux, confirmation, flow cytometry, singleplex, Cherry Pick1 set. shares compounds with Efflux pump mplx. S. cerevisiae AD/CaMDR1, Nile Red efflux. inhibition, % at 10 µM. 1,700 compounds, 1% hits. AID 588518, 2011; in the data active means inhibition above about 26%;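 further: 0% = DMSO vehicle and 100% = reference inhibitor; higher means more Nile Red retained so more efflux inhibition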
# Cdr2 pump inh: inhibitors of Candida albicans Cdr2 efflux pump, confirmation, S. cerevisiae AD/CaCDR2, flow cytometry, cherry pick 1, singleplex | shares compounds with Efflux pump mplx | Nile Red retention | Nile Red retention ratio vs DMSO, % at 10 µM | 1,700 compounds, 4% hits | AID 588520, 2011; in the data active means Nile Red retention ratio vs DMSO above about 190%;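 further: higher ratio means more blocking of Cdr2 efflux of the dye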
# Cdr1 pump inh: inhibitors of Candida albicans Cdr1 efflux pump, confirmation, S. cerevisiae AD/CaCDR1, flow cytometry, cherry pick 1, singleplex | inhibition, % at 10 µM | shares compounds with Efflux pump mplx | Nile Red efflux | AID 588522, 2011 | 1,700 compounds, 1% hits;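 active means inhibition above the screen-wide mean plus twice its standard deviation, cut at about 32% in these data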
# Numbers without * were called inactive; u = inconclusive; x = not tested or not shown.
SMILES,HDAC3 inhib,Efflux pump mplx,NLRP3 yeast inh,PolyA inhibitor,JMJD2C inh,NALP1 inh,Cmpd fluor yeast,Mdr1 pump inh,Cdr2 pump inh,Cdr1 pump inh
Cc1ccc(Nc2nc(Cl)nc(NC(C)(C)C)n2)cc1,8,1.1*,2,13,-6,18,172,1,100,0
COC(=O)c1ccc(NC(=O)CSc2nc(=O)n3cccc(C)c3n2)cc1,-3,0,-6,u,10,x,x,x,x,x
O=C(CN1C(=O)c2ccccc2S1(=O)=O)Nc1ccon1,2,1.1*,3,u,33,x,100,0,106,0
O=C(COc1ccc(-c2ccccc2)cc1)NNC(=O)Nc1ccc(F)cc1F,-14,3.0*,4,-9,-1,8,109,0,110,0
CCOC(=O)C=Nc1c(N)n(C)c(=O)n(C)c1=O,10,0,9,5,-10,20,x,x,x,x
CCOc1ccccc1-c1nc(C(N)=O)c2[nH]c(=O)n(-c3cccc(C)c3)c2n1,-2,0.7*,18,-3,1,-5,94,1,114,1
CCN(C(=O)COC(=O)c1c2c(nc3ccccc13)/C(=C/c1ccccc1)CC(C)C2)C1CCS(=O)(=O)C1 (centres undefined),6,0,23,17,14,40,x,x,x,x
CSCCC(NC(=O)c1ccccc1)C(=O)N1CCN(C(c2ccccc2)c2ccccc2)CC1 (centres undefined),14,1,14,0,-17,8,x,x,x,x
COc1ccc(-c2cc(C(=O)Nc3cc(S(=O)(=O)N4CCOCC4)ccc3N3CCOCC3)c3ccccc3n2)cc1,2,0.8*,15,11,10,-13,113,0,125,0
CCc1ccc(S(=O)(=O)Nc2nccs2)cc1,-1,0,22,-8,-15,6,x,x,x,x
O=C(O)CCCn1cc(NC(=O)COc2ccccc2)cn1,-3,0,20,17,1,11,x,x,x,x
Cc1ccc(C)c(Cn2nnc3c(=O)[nH]c(C4CCN(S(=O)(=O)c5ccc(S(=O)(=O)N(C)C)cc5)CC4)nc32)c1,6,0,4,1,-1,0,93,0,116,0
O=C(NCc1ccc(Cl)cc1)c1ccc(OCC2CCCO2)cc1 (centres undefined),8,0,25,-7,2,28,x,x,x,x
COC(=O)C(C)Oc1ccc2cc(-c3ccccc3)c(=O)oc2c1 (centres undefined),-24,0,31,-15,-14,20,x,x,x,x
OC(COCc1cccs1)CN1CCN(c2cccc(C(F)(F)F)c2)CC1 (centres undefined),14,6.8*,-3,-2,2,33,106,0,112,0
O=C(C1CCN(S(=O)(=O)c2ccc(-n3cnnn3)cc2)CC1)N1CCCCC1,-8,0,26,7,-5,17,x,x,x,x
COc1ccc(C(=O)Nc2ccc(NC(=O)C3CC3)nc2)cc1,0,0,-2,-19,-1,10,x,x,x,x
CCC(Sc1nc2ccsc2c(=O)n1Cc1ccc(C(=O)O)cc1)C(=O)Nc1ccc(C)c(Cl)c1 (centres undefined),0,0.8*,16,-19,9,17,124,0,105,0
COc1ccc(S(=O)(=O)Nc2cc(Sc3ncn[nH]3)c(O)cc2C)cc1,-6,0,22,x,10,x,105,0,96,0
CCc1cc(=O)[nH]c(SCC(=O)Nc2ccc3c(c2)OCCO3)n1,x,0,7,-1,4,x,x,x,x,x
CN(C(=O)COC(=O)C(C)(C)Oc1ccc(Cl)cc1)c1c(N)n(Cc2ccccc2)c(=O)[nH]c1=O,2,0,6,12,-10,x,x,x,x,x
COc1ccc(/C=C/c2ccc3ccccc3[n+]2C)cc1OC,5,1.1*,19,-21,-1,-4,227,2,112,2
COc1ccccc1-c1cc(C(F)(F)F)nc(S(C)(=O)=O)n1,10,0,-20,-52,-1,-2,x,x,x,x
O=C(COC(=O)/C=C/c1cc(Br)ccc1F)NC1CC1,8,0,-10,x,-11,x,x,x,x,x
Cc1ccc(NC(=O)COc2cccc(-n3cnnn3)c2)cc1[N+](=O)[O-],0,0,13,-7,9,-7,x,x,x,x
SMILES,HDAC3 inhib,Efflux pump mplx,NLRP3 yeast inh,PolyA inhibitor,JMJD2C inh,NALP1 inh,Cmpd fluor yeast,Mdr1 pump inh,Cdr2 pump inh,Cdr1 pump inh
COc1ccc(Nc2nnc(Cc3ccccc3)c(=O)[nH]2)c(OC)c1,-2,0.5*,-14,24,16,-36,100,0,104,0
Cc1ccc2c(=O)n3c(nc2c1)C(CC(C)C)NC(=O)c1ccc(Cl)cc1-3 (centres undefined),3,0,6,x,7,x,x,x,x,x
COc1cc(SC)ccc1C(=O)Nc1ncc(Cl)cc1Cl,-3,0,21,-12,3,-8,x,x,x,x
O=C(COC(=O)c1cnccn1)Nc1cc(S(=O)(=O)N2CCOCC2)ccc1Cl,-1,0,12,x,-1,x,x,x,x,x
CC1CC(C)CN(CCCNC(=O)CN2C(=O)CSc3ccc(S(=O)(=O)N4CCCCC4)cc32)C1 (centres undefined),-3,0.6*,3,3,-10,-11,99,0,109,0
COc1cc(NC(=O)CCNS(=O)(=O)c2ccc3c(c2)CCC(=O)N3)cc(OC)c1,-1,13*,9,17,-2,-10,105,0,105,0
Cn1cccc1/C=C1\SC(=S)N(NC(=O)c2ccc(F)cc2)C1=O,9,0,25,5,x,-18,92,0,87,0
CCOC(=O)C(NC(=O)CC)(Nc1ccccc1)C(F)(F)F (centres undefined),6,5.5*,4,2,0,34,93,0,94,0
O=C1Nc2cc(C(=O)N3CCOCC3)ccc2SC1N1CCOCC1 (centres undefined),0,19*,-1,14,6,1,95,0,108,0
